# Measured values as given in the supplement of paper PMC6555819.
# How the values were obtained:
# Assay in all cases: PBM binding z-score (relative to random genomic background probes); higher = stronger binding; sequences stand for … in GC…GCGATTGACAGCGTAGAATGAAGG
# [1] = system: PPARg:RXRa DBDmut IVT, anti-RXR (DBD mutation: RXRa K156A/R161A, NR concentration 270 nM, RXRa partner concentration 90 nM)
# Outline: (§1)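 Binding z-scores were set against random background probes. The data came from custom Agilent 4×180K protein-binding microarrays carrying double-stranded probes with 34-nt variable regions, incubated 1 h with ligand-free nuclear receptor dimers. Partner-specific antibodies detected binding, and scanned fluorescence was regression-normalized.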
# [2] = system: PPARg:RXRa IVT, anti-PPARg (NR concentration 270 nM, RXRa partner concentration 90 nM)
# Outline: as §1
# [3] = system: PPARg DBDmut:RXRa IVT, anti-PPARg (DBD mutation: PPARg1 K132A/R137A, NR concentration 270 nM, RXRa partner concentration 90 nM)
# Outline: as §1
# [4] = system: PPARg DBDmut IVT, anti-PPARg (DBD mutation: PPARg1 K132A/R137A, NR concentration 270 nM)
# Outline: as §1
# [5] = system: PPARg homodimer (NR concentration 180 nM)
# Outline: as §1
# [6] = system: PXR:RXRa (NR concentration 270 nM, RXRa partner concentration 90 nM)
# Outline: as §1
# [7] = system: PXR homodimer (NR concentration 270 nM)
# Outline: as §1
# [8] = system: RARa:RXR (NR concentration 270 nM, RXRa partner concentration 90 nM)
# Outline: as §1
# [9] = system: RARa homodimer (NR concentration 270 nM)
# Outline: as §1
# [10] = system: RARb:RXRa (NR concentration 270 nM, RXRa partner concentration 90 nM)
# Outline: as §1
Sequence,PBM binding z-score [1],PBM binding z-score [2],PBM binding z-score [3],PBM binding z-score [4],PBM binding z-score [5],PBM binding z-score [6],PBM binding z-score [7],PBM binding z-score [8],PBM binding z-score [9],PBM binding z-score [10]
CAAATTAGGTCAAGAGGTCAAAGTCCGCTTCCCG,8.5,8.22,3.42,1.71,8.6,6.49,3.51,8.33,5.28,5.74
GCTAGCAGGCCATTTGGGTCACTCAATGACGGGC,1.95,2.3,-1.31,-1.12,-0.589,0.628,0.0652,0.69,-0.931,1.63
ATACCAAGGTGATCGTGAGGTCATTGATACTAAC,0.662,2.58,0.666,0.349,2.35,5.39,4.33,4.55,0.789,3.25
CCTTACGGGTCACTCCAGGTTATAGCGTCGGAGT,2.49,3.79,0.79,-0.822,2.29,5.1,0.516,4.18,0.581,3.74
CGAACTAGCTCAGAACAGGACAGTGAAGGATGAT,-0.0249,-0.714,-0.195,0.0741,-0.71,-0.669,0.0442,-0.393,0.354,-0.236
CACCCTAGGTCAGGGCCAGTATAGGAGGAACGTT,0.709,1.64,-0.28,-0.553,1.71,0.664,0.00908,1.49,-0.0281,3.38
GGAACGAGGGCATTCGAGTTAATAGCATGGCGAT,3.25,2.26,-0.564,-0.5,0.00587,3.48,0.437,0.742,-0.33,1.8
TCGAGTAGGTTAGGGGCATTTAGAATGGCGTCGA,2.14,1.43,-0.441,-0.569,0.734,0.534,0.61,0.611,0.362,0.962
ATTCAAAGTTCAGGACGAGGTAACGTAAAGCACG,-0.268,1.33,1.03,0.76,1.93,2.95,1.44,3.01,0.385,4.19
AAAGACAGGTGATGAAGGTAACTCAGGCTATCAT,0.0134,0.744,0.665,-0.142,0.408,0.0948,0.956,0.223,1,0.438
TGAATGAGGTTAAAGATCAAGGAACGTGGCGTCG,1.88,3.3,0.538,0.468,0.301,2.23,-0.137,3.64,0.0967,2.11
GCTATTAGTTGAGAGGGCAACCGAATGATTCTCG,0.549,0.28,0.117,-0.0279,0.87,0.651,-0.0553,0.826,0.278,1.4
ATCTATAGGTAAAGATAGTTCAGTGAATGCAAAT,1.2,1.29,0.937,1.26,0.82,1.65,0.751,0.916,0.797,0.78
CTACCAAGGTGCACAAGGTCGTTGATTACTATTC,0.47,0.223,0.019,-0.417,0.705,1.86,1.22,1.87,0.655,1.29
CTCGAAAGGTCGTGCCCAGGTGAGTATACCAAAC,0.771,1.91,0.249,0.285,2.38,3.17,0.0798,4.63,0.0863,3.91
CATCAAAGTTCAACTAAGGTAACGTAAAGCACGC,0.365,1.94,1.26,1.35,3.92,5.93,5.95,4.5,3.5,5.37
CCGACTGGGGCATAGGTTACCATACTCAGTACGA,2.91,4.3,-0.132,-0.537,0.866,0.141,-0.441,0.637,-0.24,0.735
TCTAATAGTTGAAGGGCAACCGACGAGTCCGTTT,2.21,0.129,1.32,0.0205,0.705,0.839,0.503,0.712,-0.387,1.53
GCTATTAGTTGAAAGGCCAACCGAATGATTCTCG,0.47,0.355,0.179,-0.242,0.874,0.178,-0.082,0.627,0.368,1.56
AGTCAAAGTTCACTCGGTAACGTAAGATTCAGCT,0.841,2.9,1.02,1.36,2.4,4.21,2.5,3.1,1,4.76
GCTTGGAGATCAAGGTTAAGAAAGACTAAGCTAA,-0.178,0.209,-0.0376,-0.611,0.0193,0.278,-0.313,1.12,-0.305,0.871
GGAACGAGGGCATGCGAGTTGATAGCATGGCGAT,2.78,1.98,-0.352,-0.663,-0.621,3.59,0.407,0.73,-0.824,1.91
TGGATGAGGTTATAAGATCAGGGAACGTTGCAAA,-0.0803,0.649,0.558,0.341,0.81,0.986,0.518,1.34,0.465,1.25
CAAACTAGATCAAGGTCAAAGTCGGTTTGTGCCA,3.37,3.93,1.86,-0.496,1.73,4.01,1.98,3.96,0.755,3.92
CGAACTAGCTCATCCAGGACAGTGAATACATTGA,0.221,-0.126,-0.227,0.607,0.205,-0.344,0.167,-0.0855,-0.0939,-0.208
